Source: PubChem BioAssay (NCI)
This is part of a sample that, as a whole, favours compounds with a hit. Of some 79,000 tested, about 15% had one in any assay. A number with no mark means an inactive call. Activity calls are given as the source filed them. Rule as the data show it: active = growth inhibition above about 70%; inactive = the rest.

What was measured:
[1] = NCI Yeast Anticancer Drug Screen. Data for the rad50 strain (AID 155);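 also: 0% = growth of vehicle-only cultures of the same strain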; conditions: S. cerevisiae rad50 strain growth inhibition, stronger effect = higher value
Summary of the method: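 Vehicle-treated cultures provide the reference for the growth inhibition reported for compound-exposed, repair-deficient yeast.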

[2] = NCI Yeast Anticancer Drug Screen. Data for the mec2-1 strain (AID 157); conditions: S. cerevisiae mec2-1 strain, stronger effect = higher value
Summary of the method: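 Cells of the genetically defined mec2-1 yeast strain are incubated with test compound. Inhibition of growth is calculated against vehicle-treated controls.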

[3] = NCI Yeast Anticancer Drug Screen. Data for the sgs1 mgt1 strain (AID 161);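 also: 0% = growth of cultures given vehicle only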; conditions: S. cerevisiae sgs1 mgt1 strain, stronger effect = higher value
Summary of the method: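 Read-out: growth inhibition vs vehicle controls. Cells: mutant yeast strain deficient in DNA damage repair.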

[4] = NCI Yeast Anticancer Drug Screen. Data for the cln2 rad14 strain (AID 165);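 also: 0% = growth equal to vehicle treated cultures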; conditions: S. cerevisiae cln2 rad14 strain, stronger effect = higher value
Summary of the method: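 The screen exposed genetically defined yeast (cln2 rad14) to test compounds and scored growth inhibition relative to vehicle-treated controls.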

[5] = NCI Yeast Anticancer Drug Screen. Data for the bub3 strain (AID 167); conditions: S. cerevisiae bub3 mutant strain, stronger effect = higher value
Summary of the method: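 Mutant yeast screening strain plus compound; vehicle-treated cultures serve as the 0% inhibition reference.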

[6] = NCI Yeast Anticancer Drug Screen. Data for the mlh1 rad18 strain (AID 175); conditions: S. cerevisiae mlh1 rad18 strain growth inhibition, stronger effect = higher value
Summary of the method: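 Compound-treated yeast growth, normalised to vehicle controls. Strain bears defined DNA repair mutations.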

[7] = at 5.0 µM (retest, dose inferred, filed as 0.5)
[8] = at 50.0 µM (retest, dose inferred, filed as 5.0)

SMILES	growth inhibition [1, 7]	growth inhibition [1, 8]	growth inhibition ([1]; at 50.0 µM)	growth inhibition [2, 7]	growth inhibition [2, 8]	growth inhibition ([2]; at 50.0 µM)	growth inhibition [3, 7]	growth inhibition [3, 8]	growth inhibition ([3]; at 50.0 µM)	growth inhibition [4, 7]	growth inhibition [4, 8]	growth inhibition ([4]; at 50.0 µM)	growth inhibition [5, 7]	growth inhibition [5, 8]	growth inhibition ([5]; at 50.0 µM)	growth inhibition [6, 7]	growth inhibition [6, 8]	growth inhibition ([6]; at 50.0 µM)
Cc1ccc(S(=O)(=O)OC2C(C)OCOC(C)C2OS(=O)(=O)c2ccc(C)cc2)cc1 (configuration not stated)	1%	0%	24.6%	-2%	-1%	11.9%	-2%	-17%	5.9%	0%	-12%	16.6%	2%	15%	93% (active)	1%	1%	-3.85%
CCN1C2=NC(=O)N(C)C(=O)C2(Cl)C(C(SC)S(=O)(=O)c2ccc(C)cc2)c2ccccc21 (configuration not stated)	22%	22%	88.1% (active)	7%	7%	86.3% (active)	15%	15%	81.7% (active)	18%	18%	90% (active)	1%	1%	89.5% (active)	2%	2%	84.7% (active)
O=C(O)CCCc1ccc2ccccc2c1	-5%	0%	17.4%	11%	-1%	-27.1%	10%	6%	11.9%	14%	-71%	40%	13%	0%	5.65%	-1%	9%	12%
CC(=O)NC1=C(Sc2ccc([N+](=O)[O-])cc2)C(=O)c2ccccc2C1=O	96% (active)	98% (active)	61.4%	98% (active)	96% (active)	11.1%	98% (active)	99% (active)	21.9%	46%	13%	-18.1%	75% (active)	5%	62%	98% (active)	99% (active)	51.5%
CN(CN(C)N=Nc1ccc(Cl)cc1)CN(C)N=Nc1ccc(Cl)cc1	-14%	9%	-3.1%	3%	-8%	-1.75%	-24%	4%	4.7%	-6%	-2%	19.9%	0%	4%	-0.7%	-12%	3%	9.7%
C=C1C(O)C2(O)OCC34C(CC5C(C)=CC(=O)C(O)C5(C)C23)OC(=O)C(OC(=O)C/C=C(\C)CCCCC)C14 (configuration not stated)	76% (active)	98% (active)	92.3% (active)	52%	98% (active)	93.3% (active)	60%	98% (active)	93% (active)	88% (active)	98% (active)	91.7% (active)	75% (active)	99% (active)	91.2% (active)	89% (active)	98% (active)	92.2% (active)
COC(=O)c1n[nH]c(C(C)C)c1N=NN(C)C	29%	95% (active)	98.9% (active)	-35%	97% (active)	99.1% (active)	-27%	96% (active)	99% (active)	-11%	98% (active)	99% (active)	-38%	96% (active)	98.3% (active)	-77%	96% (active)	99.2% (active)
O=C(CC(=O)c1ccccc1NC1=Cc2ccccc2C(=O)C1=O)C(=O)NC1=C(Cl)C(=O)c2ccccc2C1=O	36%	92% (active)	88% (active)	21%	82% (active)	86.2% (active)	14%	86% (active)	85.7% (active)	16%	66%	82.7% (active)	14%	94% (active)	84.9% (active)	37%	90% (active)	86.2% (active)
Clc1ccc(CSCCc2ccncc2)cc1Cl	-5%	98% (active)	98.7% (active)	0%	96% (active)	99% (active)	5%	97% (active)	97.5% (active)	-19%	95% (active)	97.6% (active)	5%	98% (active)	98.2% (active)	4%	97% (active)	98.8% (active)
Cc1cc2nc3ccc(N(C)C)cc3nc2cc1N	42%	94% (active)	51.6%	20%	89% (active)	93.8% (active)	42%	94% (active)	45.9%	29%	80% (active)	82.2% (active)	19%	90% (active)	94.9% (active)	42%	92% (active)	92% (active)
C=Cc1nc(N)nc(-c2ccc(C)cc2)n1	7%	91% (active)	92.3% (active)	12%	94% (active)	91.3% (active)	3%	95% (active)	92.6% (active)	-8%	74% (active)	49.2%	6%	93% (active)	86% (active)	7%	96% (active)	95.2% (active)
Oc1ccc(-c2ccccc2)cc1Cl	-1%	98% (active)	99.2% (active)	-12%	99% (active)	99.7% (active)	-3%	99% (active)	99.7% (active)	-11%	98% (active)	97.5% (active)	-23%	98% (active)	99.4% (active)	-5%	99% (active)	99% (active)
CC(/C=C/c1ccc(Cl)cc1)=N\NC(N)=S	11%	44%	68.2%	-1%	29%	69%	1%	59%	49.4%	12%	32%	47.1%	1%	38%	50%	16%	54%	60.5%
COc1ccc2c(c1)[n+]([O-])c(C(N)=O)c(N)[n+]2[O-]	23%	100% (active)	99.4% (active)	14%	100% (active)	99.5% (active)	17%	99% (active)	99.3% (active)	31%	98% (active)	99.1% (active)	40%	99% (active)	98.4% (active)	42%	99% (active)	99.2% (active)
Oc1cc2c(cc1C(c1ccc(F)cc1)N1CCCCC1)OCO2 (configuration not stated)	-1%	76% (active)	63%	-5%	73% (active)	64.4%	6%	77% (active)	85.5% (active)	-4%	39%	54.9%	-8%	54%	84.4% (active)	-1%	88% (active)	59.3%
Cc1cc(NC(=S)SCc2ccc(Cl)cc2)ccc1Br	35%	98% (active)	91.3% (active)	26%	99% (active)	92.7% (active)	47%	99% (active)	91.3% (active)	37%	99% (active)	88.8% (active)	55%	100% (active)	91.2% (active)	25%	99% (active)	91.2% (active)
O=C1CNCCCN2CCN(CCCNCC(=O)Nc3ccc(cc3)S(=O)(=O)c3ccc(cc3)NC(=O)CNCCCN3CCN(CCCNCC(=O)Nc4ccc(cc4)S(=O)(=O)c4ccc(cc4)N1)CC3)CC2	1%	99% (active)	98.8% (active)	-25%	99% (active)	98.8% (active)	-14%	99% (active)	99% (active)	-5%	99% (active)	96.8% (active)	-3%	99% (active)	97.8% (active)	-11%	99% (active)	98.7% (active)
N#Cc1ccccc1[N+](=O)[O-]	16%	95% (active)	67.5%	1%	58%	20.4%	3%	63%	59.8%	-1%	25%	0.35%	-3%	54%	61.4%	4%	93% (active)	79.5% (active)
COc1cc(C)cc(C(=O)OCc2ccccc2)c1C1=C(Cl)C(=O)C(Cl)=CC1=O	16%	16%	85.5% (active)	12%	12%	83.9% (active)	5%	5%	87.5% (active)	10%	10%	82% (active)	-16%	-16%	80.5% (active)	4%	4%	74.5% (active)
